NS1 function inh = qHTS Assay for Inhibitors of Influenza NS1 Protein Function; Potency, µM (top dose mostly 46.1 µM), inactives show at the highest dose activity, positive = more growth; hit rate 0.4% among 270,000; calls by dose curve; further: potency means the concentration at half of the fitted maximal effect; actives are rising curves; nearly all actives have a fitted effect of over 50% in size
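A cell-based growth assay was used: compounds that relieve NS1-induced slow growth of budding yeast raise OD600. Assay medium was yeast nitrogen base with ammonium sulphate and -URA supplement, pH 6.0, with 2% galactose.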
Cycloheximide cs = Cycloheximide Counterscreen for Small Molecule Inhibitors of Shiga Toxin; cell reporter, cycloheximide protein synthesis inhibition counterscreen; max response, %; hit rate 12% among 300,000; AID 2314, 2010; in the data active means max response mostly above about 13%, no sharp cut-off; inactive means mostly below about 14%; further: read at 38.3 µM for the half of the compounds with a filed dose; 0% is about no effect
AmpC inh no detg = qHTS Inhibitors of AmpC Beta-Lactamase (assay without detergent); AmpC nitrocefin hydrolysis, absorbance 480 nm, 0.0001% Triton; Potency, µM (top dose mostly 57.1 µM), for inactives: at the top dose activity change, negative = inhibition, actives largely listed as inhibitors; hit rate 0.52% among 330,000;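 further: potency means the concentration at half of the fitted maximal effect; plate controls were no compound for no effect and no enzyme for full effect; nearly all actives have a fitted effect of over 20% in size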
Target sequence (P00811 whole entry, looked up): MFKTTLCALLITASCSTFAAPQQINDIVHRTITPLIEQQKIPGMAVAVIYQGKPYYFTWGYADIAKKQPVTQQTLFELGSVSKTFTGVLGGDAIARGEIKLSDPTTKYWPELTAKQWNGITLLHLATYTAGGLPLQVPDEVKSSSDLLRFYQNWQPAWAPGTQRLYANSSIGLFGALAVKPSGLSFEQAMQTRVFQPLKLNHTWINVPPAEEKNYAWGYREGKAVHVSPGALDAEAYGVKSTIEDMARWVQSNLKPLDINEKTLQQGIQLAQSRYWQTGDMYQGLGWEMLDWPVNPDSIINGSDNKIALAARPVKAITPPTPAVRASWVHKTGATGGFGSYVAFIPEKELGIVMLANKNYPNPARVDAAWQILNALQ
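AmpC (5.3 nM in the dispensed reagent) in 20 mM phosphate pH 7.0 with 0.01% (detergent screen) or 0.0001% Triton X-100 was preincubated with compounds for 15 min at room temperature. Nitrocefin was then added from an 800 uM solution, and hydrolysis was followed at 480 nm.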
AmpC inh detg = qHTS Inhibitors of AmpC Beta-Lactamase (assay with detergent). P00811. hit rate 0.041% among 370,000. Potency, µM (titrated, usually from 114 µM), without a hit: top-dose activity change, negative = inhibition, most hits filed as inhibitors. AmpC hydrolysis of nitrocefin, absorbance 480 nm, 0.01% Triton;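 further: potency means the concentration at half of the fitted maximal effect; 0% = no-compound wells and -100% = no-enzyme wells; nearly all actives have a fitted effect of over 25% in size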
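AmpC (5.3 nM in the dispensed reagent) in 20 mM phosphate pH 7.0 with 0.01% (detergent screen) or 0.0001% Triton X-100 was preincubated with compounds for 15 min at room temperature. Nitrocefin was then added from an 800 uM solution, and hydrolysis was followed at 480 nm.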
Shiga inhibitor = A qHTS for Small Molecule Inhibitors of Shiga Toxin; Vero cells, Shiga toxin protein synthesis inhibition reporter; inhibition, % at 38.7 µM; hit rate 9.2% among 290,000; AID 2315, 2010; in the data active means inhibition mostly above about 28%, no sharp cut-off; inactive means mostly below about 43%; further: 0% is about no effect
* marks the source's active call; other numbers are inactive results; ? = inconclusive; · = no result given; [ ] = remark or other dose. This is one part of a sample in which hits are shown more often than they occur. Unless noted, the call rests on the fitted dose curve; in most records, active means well fitted curve in the direction sought with a large enough effect; inconclusive means small, poorly fitted or top-dose-only effect, or another doubt; inactive means no such curve, though single readings can be large; an effect the other way counts as inactive or inconclusive.

SMILES	NS1 function inh	Cycloheximide cs	AmpC inh no detg	AmpC inh detg	Shiga inhibitor
O=C(NNC(=O)c1ccccc1F)c1ccc2[nH]c(=O)c(=O)[nH]c2c1	-5%	34*	-20%	2%	41*
CN(C(=O)c1cccc(S(=O)(=O)N2CCOCC2)c1)c1c(N)n(Cc2ccccc2)c(=O)[nH]c1=O	·	·	51%	3%	·
CCCSc1ccc(-c2nn(-c3ccccc3)cc2/C=C(/C#N)C(=O)N2CCOCC2)cc1	?	16*	65%	?	0
Cc1ccc(C(=O)CCC(=O)Nc2ccccc2F)cc1	-13%	33*	-10%	?	39
Cn1cc(CN2CCCC(C(=O)Nc3cccc(-c4cc5ccccc5[nH]4)c3)C2)cn1 (stereo not given)	?	-1	139%	5%	-11
NC(N)=N/N=C(\c1ccc(Cl)cc1)C1CC1	-9%	·	·	·	·
O=C(Nc1ccc(Cl)cn1)c1cccc(S(=O)(=O)N2CCCC2)c1	2%	14*	-16%	-1%	41*
O=C1NC(=Nc2ccccc2)c2c1cccc2[N+](=O)[O-]	5%	19*	-5%	-3%	21
COc1ccc(C2CCCN2C(=O)c2cccs2)cc1 (stereo not given)	-4%	-5	-35%	?	-20
Cc1ccc(NC(=O)C2=CC(c3cccs3)=NS(=O)(=O)N2C)cc1	20%	-2	-34%	-10%	23
c1ccc(-c2nc3c(ccc4ccccc43)[nH]2)nc1	-15%	42*	-18%	-15%	94*
Fc1ccccc1COc1ccc(/C=N/n2cnnc2)cc1	-176%	13	29%	?	9
N/C(=N\OC(=O)c1ccc(Cl)cc1)c1cccnc1	-102%	42*	-15%	-2%	175*
COc1ccc(CNc2ccc(Br)cc2)cc1	1%	36*	-22%	-8%	126*
Cc1ccc(-c2nc(Nc3cccc(O)c3)c3ccccc3n2)cc1	-34%	2	?	-11%	33
COc1ccc(C(=O)[C@H]2[C@H]3C(=O)N(c4ccc(C)cc4)C(=O)[C@H]3C3C=CC=NN32)cc1 (stereo not given in full)	14%	19*	81%	3%	32
Cc1cccc(Cn2c(N(C)CCO)nc3c2c(=O)[nH]c(=O)n3C)c1	-5%	-1	11µM*	?	1
O=C(OCCN=C1NS(=O)(=O)c2ccccc21)c1ccccc1	3%	0	-11%	-3%	-9
Cc1ccc(CONC(=O)c2ccc(OC(F)F)cc2)cc1	·	24*	-20%	7%	69*
CC[n+]1c(/C=C2\Sc3ccccc3N2C)ccc2cccc(C)c21	-74%	-4	4%	-11%	-17
Cc1cc(O)c(NC(=O)c2ccco2)cc1C	-31%	57*	-8%	-13%	99*
N#Cc1ccc(OCc2ccc(C(=O)O)o2)cc1	5%	-3	-2%	1%	4
CCOC(=O)c1c(C)n(-c2ccc(OC)cc2)c2ccc(OC(=O)COc3ccccc3)cc12	·	·	·	13%	·
CCn1c(SCC(=O)N/N=C(/C)c2ccncc2)nc2ccccc21	-3%	-2	2%	5%	11
COc1cc2ccccc2cc1C(=O)NNC(=O)c1ccccc1O	-21%	-3	-27%	-7%	7
SMILES	NS1 function inh	Cycloheximide cs	AmpC inh no detg	AmpC inh detg	Shiga inhibitor
COc1ccc(C(NC(=O)/C=C\c2ccco2)c2ccc(OC)c(OC)c2)cc1 (stereo not given)	15%	25*	23%	?	105*
CCOCC(=O)Nc1nc2ccc(OC)cc2s1	-3%	53*	-18%	-1%	67*
C(=N\Nc1nc(Nc2ccccc2)nc(Nc2ccccc2)n1)/c1ccncc1	3%	-2	-23%	0%	-9
CC(=O)NN1C(=O)c2ccccc2NC1c1ccc(N(C)C)cc1 (stereo not given)	-6%	24	-4%	-14%	45
CCc1ccc(CN(C)C(=O)c2cc(COc3ccc(OC)cc3Cl)on2)nc1	-45%	68*	144%	6%	84*
CCOC(=O)c1sc(NC(=O)c2nc3ncccn3n2)c(C(=O)OC)c1C	·	·	·	19%	·
CCOC(=O)c1ccccc1NC(=O)c1sc2nc3n(c(=O)c2c1C)CCCC3	·	·	·	16%	·
COc1ccc(-c2cc(=Nc3c(C)n(C)n(-c4ccccc4)c3=O)c3ccccc3o2)cc1	·	41*	-8%	9%	48*
CC(=O)CSc1nnc(-c2ccc3c(c2)OCO3)o1	1%	20*	-14%	-3%	36*
Cc1ccc(C(=O)N/N=C\c2cccn2C)cn1	-96%	21	-15%	-1%	23
CCOC(=O)c1cnc(SCC(=O)OC)nc1N	5%	34*	-12%	1%	72
C#CCNC(=O)C1=C[C@H](c2ccc(C(F)(F)F)cc2)C[C@H](OCCCCO)O1	-1%	8.6*	92%	7%	42
O=C(CCCOc1ccccc1)Nc1cccnc1	-8%	-2	-16%	2%	-4
Cc1cccc(N2CCN(C(=O)c3ccc4c(Cl)c5c(nc4c3)CCCC5)CC2)c1C	·	·	·	-6%	·
NC1=NC2C(N=C(Br)N2[C@@H]2O[C@H]3COP(=O)(O)O[C@@H]3[C@@H]2O)C(=O)N1 (stereo not given in full)	·	8	·	·	-6
O=C(N/N=C/c1ccc([N+](=O)[O-])cc1)c1cc(C2CC2)[nH]n1	1%	-1	56%	4%	-17
Cc1nc2c(sc3nc4c(cc32)COC(C)(C)C4)c(=O)n1CC(=O)NCc1ccco1	-16%	24*	16%	-13%	39*
COc1ccc2c(c1)CC(C)C/C2=N\NC(=O)c1ccco1 (stereo not given)	·	14	-16%	1%	32
CCOc1ccc2nc(NC(=O)c3nc(SCc4ccccc4F)ncc3Cl)sc2c1	·	·	·	20%	·
O=C(N/N=C/C=C/c1ccccc1)c1ccncc1	0%	0	-26%	-11%	-20
c1ccc2[nH]c(CSc3nc4ccccc4s3)nc2c1	-147%	44*	-34%	?	55*
COc1cc(/C=N/NC(=O)c2ccccn2)cc2c1OCO2	-5%	57*	-1%	1%	107*
Cn1ccc(C(=O)NC(=S)N2CCSCC2)n1	3%	12*	-11%	7%	12
COc1ccc(-c2ccc(SCC(=O)NCC3CCCO3)nn2)cc1OC (stereo not given)	4%	21*	-23%	1%	7
CCCc1cc(=O)n2[nH]c(-c3ccc(Cl)cc3)cc2n1	12%	57*	-40%	3%	92*
COc1ccc(CNC(=O)Cn2c(=O)nc(-c3ccccc3F)c3cc(Cl)ccc32)cc1	·	·	·	9%	·
CC[C@@H](CS(=O)(=O)O)[N+](=O)[O-]	0%	·	·	·	·
